Out of some 2,000 compounds screened, about 250 (12%) were called active. The sample holds actives, similar compounds and a random draw of the others, so the mix is not that of the screen. No stated cut-off is given here; in the data, active means hERG blockade below about -20% or above about 20%; inactive means in between.

The values that follow come from PubChem BioAssay AID376 (PDSP, 2006).

Chain of Voltage-gated inwardly rectifying potassium channel KCNH2 (Homo sapiens) (Q12809 whole entry, looked up): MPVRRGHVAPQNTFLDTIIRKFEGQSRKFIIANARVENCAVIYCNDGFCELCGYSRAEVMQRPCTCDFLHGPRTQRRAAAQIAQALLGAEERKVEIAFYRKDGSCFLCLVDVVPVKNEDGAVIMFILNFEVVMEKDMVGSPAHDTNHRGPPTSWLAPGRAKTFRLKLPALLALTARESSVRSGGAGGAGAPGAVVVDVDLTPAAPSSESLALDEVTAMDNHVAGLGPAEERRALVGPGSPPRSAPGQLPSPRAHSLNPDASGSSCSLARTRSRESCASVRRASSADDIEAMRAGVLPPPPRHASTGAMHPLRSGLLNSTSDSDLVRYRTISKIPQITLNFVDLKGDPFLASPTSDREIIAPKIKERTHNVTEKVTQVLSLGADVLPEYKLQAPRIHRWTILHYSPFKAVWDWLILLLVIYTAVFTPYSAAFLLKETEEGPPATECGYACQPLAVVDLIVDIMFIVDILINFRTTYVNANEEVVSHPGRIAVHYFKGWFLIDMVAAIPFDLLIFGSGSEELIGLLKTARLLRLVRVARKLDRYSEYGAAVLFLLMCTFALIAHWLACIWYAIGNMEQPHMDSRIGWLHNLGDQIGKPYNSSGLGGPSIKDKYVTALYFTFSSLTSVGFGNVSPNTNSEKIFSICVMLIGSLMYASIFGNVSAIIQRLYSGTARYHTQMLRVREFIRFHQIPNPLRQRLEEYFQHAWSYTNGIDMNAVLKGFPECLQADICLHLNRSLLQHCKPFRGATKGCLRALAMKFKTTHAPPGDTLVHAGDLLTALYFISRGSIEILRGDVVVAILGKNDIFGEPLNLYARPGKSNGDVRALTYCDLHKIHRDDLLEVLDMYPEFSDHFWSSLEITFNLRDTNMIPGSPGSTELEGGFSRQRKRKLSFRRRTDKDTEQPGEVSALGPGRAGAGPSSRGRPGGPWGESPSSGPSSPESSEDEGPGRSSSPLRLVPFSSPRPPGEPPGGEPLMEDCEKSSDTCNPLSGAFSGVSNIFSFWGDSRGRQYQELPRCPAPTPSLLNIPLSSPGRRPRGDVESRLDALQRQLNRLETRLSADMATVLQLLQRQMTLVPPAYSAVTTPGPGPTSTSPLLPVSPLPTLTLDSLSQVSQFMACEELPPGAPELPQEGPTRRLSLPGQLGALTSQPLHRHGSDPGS

The experiment concerns the target Voltage-gated inwardly rectifying potassium channel KCNH2 (Homo sapiens) (UniProt Q12809). Nature of the experiment: KCNH2 potassium channel function modulators, cell-based (AID 376).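 Further: 0% = buffer alone and 100% = reference blocker.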 The note with it: hERG-expressing cells, channel activity single-concentration screen; concentration not given here. Background: hERG is a cardiac potassium channel; its block is linked to QT prolongation.
Regarding `CN(C)CCC=C1c2ccccc2C=Cc2ccccc21`, the hERG blockade was 15.1% (inactive). The value for `CN(C)c1ccc(C(=C2C=CC(=[N+](C)C)C=C2)c2c(O)c(S(=O)(=O)[O-])cc3cc(S(=O)(=O)O)ccc23)cc1` was 8.17% (inactive); that for `Cn1c(=O)c2c(nc(NCCNc3nc4c(c(=O)n(C)c(=O)n4C)n3C)n2C)n(C)c1=O` was -7.81% (inactive); that for `CC(CCC(=O)O)(c1cc(Br)c(O)c(Br)c1)c1cc(Br)c(O)c(Br)c1` was 5.39% (inactive). Then `Nc1ccc(S(=O)(=O)Nc2cnc3ccccc3n2)cc1`, with 8% (inactive); and `Cc1cc2c(=O)[nH]c(N)nc2nc1C`, with -6.54% (inactive).

Turning to `CC(CCc1nc2ccccc2s1)(c1ccc(O)cc1)c1ccc(O)cc1`, the hERG blockade is 24% (active).

As to `COc1ccc(C(=O)NN=C2C(=O)c3c(C)cc(C)cc3CC2(C)C)cc1`, the hERG blockade was 8.71% (inactive). The value for `O=C(O)CCC(=O)c1ccc2sc3ccccc3c2c1` was -5.18% (inactive); that for `CN(N=Cc1ccccc1O)c1ccc2ccccc2n1` was -0.991% (inactive); that for `Nc1ccc(S(=O)(=[OH+])[NH2+]c2ncccn2)cc1.[Ag+]` was 89.5% (active). As to `CC(=O)C(C(c1ccccc1)N1CCOCC1)N1CCOCC1` (centres undefined), the hERG blockade was -3.85% (inactive). Then `O=C(O)c1ccncc1.O=C(O)c1ccncc1.[Cl][Pt]([Cl])([Cl])[Cl]`, with 16.7% (inactive); and `c1cc(-c2sc(-c3ccncc3)c(-c3ccncc3)c2-c2ccncc2)ccn1`, with 22.4% (active). Then `O=C1C(=O)c2ccccc2C(O)=C1C(C1=C(O)c2ccccc2C(=O)C1=O)c1ccc(Cl)cc1`, with 17.5% (inactive).

Take `CCOC(=O)C(O)Cc1cnc2ccccc2n1` (centres undefined): the hERG blockade is 19.4% (inactive). As for `CC(=N[O-])C(C)=N[O-].CC(=N[O-])C(C)=N[O-].CC(=N[O-])C(C)=N[O-].CC(=N[O-])C(C)=N[O-].[Cu].[Cu]`, the hERG blockade is 17.9% (inactive). Then `CC(C)CSCC1OC(n2cnc3c(N)nccc32)C(O)C1O` (centres undefined), with -11.9% (inactive); and `CC(=O)Nc1ccc(Cc2ccc3[nH]c(=O)cc(C)c3c2)cc1`, with 0.318% (inactive); and `CN(C)CCCN1c2ccc3ccccc3c2Sc2cccc(Cl)c21`, with 30.4% (active). Then `CNC1NC(=O)c2ccccc2N1Cc1ccc(F)cc1` (centres undefined), with 9.53% (inactive). Then `Cc1ccc(S(=O)(=O)N=Nc2c(O)[nH]c3cc(O)c(C(=O)O)cc23)cc1`, with -2.22% (inactive). Turning to `NS(=O)(=O)c1ccc(N=Nc2c[nH]c(=O)c(O)c2)cc1`, the hERG blockade was 14% (inactive). Then `O=C(O)CN(CCN(CC(=O)O)CC(=O)O)CC(=O)O.[Mn+2]`, with -6.49% (inactive); and `CC(C)C(N)(C(=O)O)c1ccccc1` (centres undefined), with -5.81% (inactive); and `O=C(CSC1=NCCN1)Nc1ccccc1`, with 8.84% (inactive). The value for `O=C(O)c1c[nH]c2cc(OCc3ccccc3)ccc2c1=O` was 6.26% (inactive). `O=C(O)CCC(C(=O)O)N1C(=O)C2C3CCC(C3)C2C1=O` (centres undefined): the hERG blockade is 7.54% (inactive). For the compound `c1ccc(CSc2nnc3c4ccccc4c4ccccc4c3n2)cc1`, the hERG blockade is -3.1% (inactive).

As to `O=C(O)C(Cc1ccccc1-c1ccccc1)C(=O)O`, the hERG blockade is 19.4% (inactive). The value for `O=C1CNCCCN2CCN(CCCNCC(=O)Nc3ccc(cc3)S(=O)(=O)c3ccc(cc3)NC(=O)CNCCCN3CCN(CCCNCC(=O)Nc4ccc(cc4)S(=O)(=O)c4ccc(cc4)N1)CC3)CC2` was 5.8% (inactive); that for `COc1ccc(C[N+](C)(C)N)cc1OC` was -25.5% (active). For `CN(N=O)c1ccc(C=Cc2ccnc3ccccc23)cc1`, the hERG blockade is 18.7% (inactive). The value for `Cc1cccc2c1Oc1ccccc1C2NC(=O)c1ccc([N+](=O)[O-])cc1` (centres undefined) was 32.2% (active).

`O=C(O)CCc1nc(-c2ccccc2)c(-c2ccccc2)o1`: the hERG blockade is 1.96% (inactive). Then `CC(C[n+]1ccccc1)=NN=C(N)N`, with 12.9% (inactive). The value for `C[N+]1(C)CCOC(O)(c2ccccc2)C1` (centres undefined) was 17.7% (inactive); that for `c1ccc(B2OCC(C3OB(c4ccccc4)OC4COB(c5ccccc5)OC43)O2)cc1` (centres undefined) was 2.69% (inactive); that for `Cc1ccc(N2CCN(CCC(=O)O)CC2)cc1` was -0.109% (inactive). The value for `O=C1c2ccccc2C(=O)c2c(NC(=O)c3ccc4c5c(ncnc35)-c3ccccc3C4=O)cccc21` was 6.48% (inactive).

Take `CC(C)(C)NCC(O)c1ccc(O)c(CO)n1` (centres undefined): the hERG blockade was -0.947% (inactive). The value for `CCC1(O)C(=O)OCc2c1cc1n(c2=O)Cc2cc3c(CN(C)C)c(O)ccc3nc2-1` (centres undefined) was 21.4% (active). Then `O=C(O)CCc1nc(-c2ccccc2-n2cccc2)no1`, with 5.65% (inactive); and `N=C(CC(=O)Nc1ccccn1)c1ccccc1`, with -21.8% (active). On to `O=C(O)c1ccc([N+]2=Cn3c(nc4ccccc43)C2)cc1`, for which the hERG blockade was 6.37% (inactive). The value for `O=[N+]([O-])c1ccc2c(N=Nc3ccc4ccccc4c3O)c(O)cc(S(=O)(=O)O)c2c1` was 23.1% (active); that for `CC(C)CN(CC#N)CC(C)C` was 1.01% (inactive); that for `CNc1ncnc(Sc2nc(N)nc3nc[nH]c23)c1[N+](=O)[O-]` was -10.6% (inactive). Then `CN1CCN(CCCNN)CC1`, with -5.53% (inactive); and `Cc1c(O)c(Br)c(C)c(O)c1Br` (tested in a mixture with another compound), with 12.5% (inactive). Then `CN(C)CCCN1c2ccccc2C(C)(C)c2ccccc21`, with 34.9% (active); and `Cc1onc(-c2c(F)cccc2Cl)c1C(=O)NC1C(=O)N2C1SC(C)(C)C2C(=O)O` (centres undefined), with 8.23% (inactive); and `NCCSCCc1ccccc1`, with -4.22% (inactive).

`CC1=NCC[N+]1(CCc1ccccc1)Cc1ccccc1` (centres undefined): the hERG blockade is 13.6% (inactive). Turning to `Nc1ccn(C2OC(CO)C3[O][Sn]([c]4ccccc4)([c]4ccccc4)[O]C32)c(=O)n1` (centres undefined), the hERG blockade was 9.47% (inactive).

Consider `CCN(CC)CC(O)c1ccc2ccc3ccccc3c2c1` (centres undefined), for which the hERG blockade is -73.4% (active). The value for `CN(C)Cc1cc(Cl)c(O)c(CN(C)C)c1` was 1.1% (inactive); that for `O=C(O)CC(C(=O)O)C1c2ccccc2-c2ccccc21` (centres undefined) was 14.3% (inactive); that for `Cc1c2ccccc2c(CSC(=N)N)c2ccccc12` was 103% (active).

`O=C(O)c1ccccc1CN1CCCC(C(=O)O)C1` (centres undefined): the hERG blockade was -4.8% (inactive). On to `c1ccc(CCCNc2nnnc3ccccc23)cc1`, for which the hERG blockade is 3.75% (inactive). The value for `COc1ccc2cc1Oc1ccc(cc1)CC1c3c(cc(OC)c4c3Oc3cc5c(cc3O4)CCNC5C2)CCN1C` (centres undefined) was 79.4% (active).

As for `CC(OP(=O)(O)O)C(N)C(=O)O` (centres undefined), the hERG blockade is -6.12% (inactive). On to `NCC1OC(n2cnc3c(N)ncnc32)CC1O` (centres undefined), for which the hERG blockade was -23.5% (active). Then `COc1ccc(C(=O)CCN(C)C)c2ccccc12`, with 7.02% (inactive); and `Clc1ccc(CSCc2ccc(Cl)cc2Cl)c(Cl)c1`, with 5.81% (inactive).

With `O=C(O)Cc1cc(Cl)ccc1O`, the hERG blockade is -4.5% (inactive). Then `COc1cc(CN2CCCCC2)cc2cc(C(=O)O)c(=O)oc12`, with 4.84% (inactive); and `O=C(CSc1ncnc2nc[nH]c12)c1ccccc1`, with -4.94% (inactive); and `O=C(O)C1CCCCC1C(=O)Nc1nc2ccccc2[nH]1` (centres undefined), with 28.5% (active).

On to `OCC1OC(N2CCN(C3OC(CO)C(O)C(O)C3O)CC2)C(O)C(O)C1O` (centres undefined), for which the hERG blockade was -5.49% (inactive).

Take `O=C(O)c1[nH]c(=O)[nH]c(=O)c1CN1CCCCC1`: the hERG blockade is -7.69% (inactive). Then `O=C(O)CCNc1ncnc2nc[nH]c12`, with 14% (inactive); and `Cc1cc(=O)oc2cc(O)c(CN(C)CC(=O)O)cc12`, with 0.517% (inactive). The value for `NS(=O)(=O)c1ccc(N=Nc2ccc(O)c(C(=O)O)c2)cc1` was -6.41% (inactive); that for `O=C(O)C(=Cc1ccc(O)cc1)c1cccc2ccccc12` was 0.955% (inactive); that for `CN1CCCC(C(=O)OCC(=O)C2(O)CCC3C4CCC5=CC(=O)CCC5(C)C4C(O)CC32C)C1` (centres undefined) was 25.6% (active).

Take `NC(=O)C(=Cc1ccncc1)c1cccc2ccccc12`: the hERG blockade is -12.9% (inactive). Then `NC(=O)SCC(=O)Nc1ccc2ncccc2c1`, with 8.17% (inactive); and `CC(CC(=O)O)C(C(=O)O)C(=O)O` (centres undefined), with 2.78% (inactive); and `CN(C)CCCN1c2ccccc2Sc2ccc3ccccc3c21`, with 112% (active). The value for `NC(=O)CC=CCC(N)=O` was 1.92% (inactive); that for `OCC1OC(O)C(N=Cc2ccc3c(c2)OCO3)C(O)C1O` (centres undefined) was -14.8% (inactive); that for `Cc1ccc2ccccc2c1CSc1nc(N)nc2c1ncn2CC(C)C` was 13.9% (inactive). For `S=C(S)NCCN1CCNCC1`, the hERG blockade was 6.35% (inactive). Then `Cc1cc(Cl)ccc1Nc1sc(C(=O)c2cc3cc(Cl)ccc3o2)c(N)c1C#N`, with 24% (active). For the compound `O=C1CC2OCC=C3CN4CCC5(C(=O)O)C(N1)C2C3CC45` (centres undefined), the hERG blockade was -10.2% (inactive). Turning to `O=C(CCN1CCCCC1)c1csc2ccccc12`, the hERG blockade is 6.4% (inactive). The value for `CC(=O)Nc1cc(CN2CCCCC2)c(O)c2ncccc12` was -2.13% (inactive); that for `O=S(=O)(O)c1cc(O)c2c(N=Cc3ccccc3O)cc(S(=O)(=O)O)cc2c1` was -9.52% (inactive). Then `CN(C)CCCC1c2ccccc2Oc2ccc(C(F)(F)F)cc21` (centres undefined), with 32.9% (active). The value for `Oc1cccc2ccc(SSc3ccc4cccc(O)c4n3)nc12` was 0.631% (inactive); that for `COc1cccc2c1C(=O)c1c(O)c3c(c(O)c1C2=O)CC(O)(C(=O)CO)CC3OC1CC(N)C(O)C(C)O1` (centres undefined) was 3.44% (inactive); that for `SC1CCCN(Cc2ccccc2)C1` (centres undefined) was 10.8% (inactive).

As for `O=C(O)c1ccc(CNCc2ccccc2)cc1`, the hERG blockade was -8.86% (inactive). Then `CC(C)(C)COS(=O)OCC(C)(C)C`, with -13.1% (inactive). Then `CN(CC(=O)O)Cc1c(O)c(Cl)cc(Cl)c1Cl`, with -16.4% (inactive). `Clc1ccccc1C(Nc1ncccn1)Nc1ncccn1`: the hERG blockade was 3.73% (inactive). The value for `CC12CCC(O)CC1=CCC1C2CCC2(C)C1CCC2N(CCO)CCO` (centres undefined) was -0.272% (inactive); that for `OC(c1cc(-c2ccccc2)nc2c1ccc1ccccc12)C1CCCCN1` (centres undefined) was 26.8% (active); that for `Cc1cc(OCC(=O)O)c(Cl)cc1Cl` was 3.22% (inactive). Then `O=C(O)c1ccccc1C(=O)c1ccc2c(c1)Cc1ccccc1-2`, with -16.1% (inactive); and `C[N+]1(Cc2ccc(Cl)c(Cl)c2)CCCC1c1ccc[n+](Cc2ccc(Cl)c(Cl)c2)c1` (centres undefined), with 16.1% (inactive). The value for `CC(CC(N)C(=O)O)C(=O)O` (centres undefined) was 1.62% (inactive).
